These sequences were tested against KDELR1 (assay: pooled miR-30 sensor sort-seq; sequence = guide strand). Conditions: shRNA.
Note: reference of the scale not given here.

Row | Sequence | sensor-assay potency score (higher = more potent)
1 | TAAGTAGCTTTGAACTTGCTAT | -0.0372
2 | TAGGACTTTGGTGATATAGAGG | -1.32
3 | TTGAAGAGATAGAGCGTGCGGT | -0.25
4 | TCGTAAGTAGCTTTGAACTTGC | -0.201
5 | TAAATCAACCAGACCGTGGTGA | 0.82

The sequences below were run against KDM2B in the same assay as above. Conditions: shRNA.

Row | Sequence | sensor-assay potency score (higher = more potent)
6 | TTTGGCATCGTTCCACACGGTC | -1.07
7 | TGGTTGAACAGCTTCTCCCTTG | -0.428
8 | TTCTTTGCCAGGTTTGAGCCGC | -0.547
9 | TAAACTTGCCTTCCTCCTCTTC | -0.422
10 | TTGTCCATCTGACCTGGCCTGT | -0.884
11 | TTCTTGGAGATATTGGTCCAGC | -0.935
12 | TATCTCTCCAGGACATACCAGC | -0.897
13 | TTGGAGATATTGGTCCAGCTGA | -0.912
14 | TTCGAGTGCTCATCCGACCTGC | 0.201
15 | TATCGCTGGCGGTCAATCGGGC | -0.118
16 | TTCTTTGCCAGGTTTGAGCTGC | -0.103
17 | TTACACTTCGGACACTCCCAGC | -1.12
